Measurements: PubChem BioAssay AID449746 (Sanford-Burnham Center for Chemical Genomics, 2010)
In all, about 2,000 compounds went through this assay and about 680 (34%) were called active. Cut-off read from the data, not from the text of the source: active = inhibition mostly above about 28% (no sharp cut-off); inactive = mostly below about 22%. A selection follows.

assay: PMA/ionomycin-induced NF-kB reporter inhibitors, 697 retest, confirmation, B-cell NF-kB inhibitor project, cell-based, luminescence, single concentration (AID 449746); settings: 697 B-cell NF-kB luciferase, 16 h, at 4 µM, stronger effect = higher value

inhibition, active:
C[C@@H]1C[C@@H]2O[C@H]2/C=C\C=C\C(=O)Cc2c(Cl)c(O)cc(O)c2C(=O)O1 79.9%, C/C=C(/C)C(=O)OC1Cc2c(ccc3ccc(=O)oc23)OC1(C)C (configuration not stated) 50.1%, CCOC(=O)c1cc2c(=O)n3ccccc3nc2n(CC(C)C)c1=NC(=O)c1c(-c2c(F)cccc2Cl)noc1C 33%, Cn1c(=O)cc(SCC(=O)N2CCCC2)c2cc(Cl)ccc21 38.2%, CCN1/C(=C\c2ccc3ccccc3[n+]2CC)Sc2cc(C)ccc21 68.5%, Cc1ccc(O)c(NC(=O)COc2cc(C)ccc2C)c1 28.7%, C/C(=N\Nc1nc(Nc2ccccc2)nc(N2CCOCC2)n1)c1cccs1 34.2%, O=C(CN1C(=O)c2ccccc2S1(=O)=O)N1CCc2ccccc21 32.4%, O=C(C1CCC1)N1CCN(S(=O)(=O)c2ccc([N+](=O)[O-])cc2)CC1 30.8%, Cn1nccc1C(=O)NC1CCCc2c1cnn2-c1ccc(F)cc1F (configuration not stated) 105%, C=CCOc1ccc(/C=C2\SC(=S)N(CCC(=O)O)C2=O)cc1 54.5%, Cc1cccc(C(=O)Nc2ccc(CC(=O)O)cc2)c1 21.7%, O=C(O)COc1ccc(-c2nccc(-c3cccs3)n2)cc1 55%, CCCc1nc2c(C)cc(-c3nc4ccccc4n3C)cc2n1Cc1ccc(-c2ccccc2C(=O)O)cc1 28.4%, CCOc1cc(C(=O)N2CCc3cc(OC)c(OC)cc3C2)ccc1OC(F)F 43.5%, Cn1c(=O)n(C)c2cc(C(=O)Nc3ccc4c(c3)OCO4)ccc21 35.1%, COc1ccc(C(=O)n2nc(-c3ccc(Cl)cc3)nc2N)cc1OC 46.5%

inhibition, inactive:
COc1ccc(-c2csc(Nc3ccccn3)n2)cc1 -117%, Cc1ccc2cc3cc(C(=O)N4CCCCCC4)oc3nc2c1 -242%, O=C(NCCCN1CCOCC1)c1cc(-c2ccc(Cl)cc2)on1 17.5%, Fc1ccccc1/C=N/Nc1cc(N2CCCCC2)ncn1 -264%, Cc1cc(Nc2cc(N3CCN(C)CC3)nc(Sc3ccc(NC(=O)C4CC4)cc3)n2)n[nH]1 27.8%, COc1ccc(CNC(=O)CNC(=O)c2sc3ccccc3c2Cl)cc1OC 3.3%, COc1ccc(-n2nnnc2-c2nc3ccccc3s2)cc1 -323%, Cn1c(-c2ccc(C(F)(F)F)cc2)cc2onc(-c3ccccc3)c2c1=O -301%, CNC(=O)c1ccc(NC(=O)c2cccc(C(F)(F)F)c2)cc1 12.7%, O=C(Nc1nc2ccccc2s1)c1ccc2c(c1)OCO2 -466%, COc1ccc(Nc2nc(-c3ccccc3)cs2)cc1 -131%, COc1ccc(/C=N/Nc2ccccc2C(=O)O)cc1 -12.1%, CCc1ccc2oc(-c3ccc(N)cc3)nc2c1 -417%, CCOc1ccc(C(c2c(C)[nH][nH]c2=O)c2c(C)[nH][nH]c2=O)cc1OCC 18.2%, COc1cccc(/C=C/c2ccc3ccccc3n2)c1OC(C)=O -459%, Cc1cc(N=Nc2ccc3ccccc3c2)ccc1O -266%, C=CCSc1nc(N)cc(=O)[nH]1 -19.9%, COc1ccc(C(=O)NC2CCCc3c2cnn3-c2cccc(C)c2C)c(OC)n1 (configuration not stated) -397%, Cc1cc2nc(-c3ccc(NC(=O)c4cccnc4)cc3)oc2cc1C -187%, COc1c(C)c2c(c(O)c1C/C=C(\C)CCC(=O)O)C(=O)OC2 -398%, COc1cccc(-c2nc3cc(C)ccc3o2)c1 -299%, COC(=O)C1=C(C(=O)c2ccc(C)cc2)C(c2ccccc2)n2nnnc2N1 (configuration not stated) 22.4%, COc1ccc(/C=C2\SC(=S)N(CCC(=O)Nc3ccccn3)C2=O)cc1OC 10.2%, Cn1c(-c2ccc(C(=O)c3ccccc3)s2)nc2ccccc21 -249%, CC(C)CC(=O)N/C(N)=N/c1nc2ccccc2s1 -290%, Cc1ccc(C(=O)C[n+]2cc(-c3ccccc3)n3c2CCCCC3)cc1 11.4%, CC(C)(C)c1ccc(Oc2ccc(N)cc2)cc1 17.2%, c1ccc2[nH]c(-c3nc4ccccc4[nH]3)nc2c1 -191%, CCOc1cccc(/C=C/c2ccc3ccccc3n2)c1OC(C)=O -337%, O=C(NC(Nc1nc2ccc([N+](=O)[O-])cc2s1)(C(F)(F)F)C(F)(F)F)c1ccccc1 -31.2%, Cc1ccc(NC(=O)c2cc([N+](=O)[O-])ccc2Cl)c(O)c1 11.5%, COc1ccc(CNC(=O)[C@@H]2CC=C[C@@H]3CCN(C4CC4)C(=O)[C@@H]32)cc1 6.95%, NS(=O)(=O)c1ccccc1NC(=O)c1c(O)c2ccccc2[nH]c1=O -472%, COc1ccccc1OCc1nc2ccccc2s1 -319%, CNc1nc(Nc2ccc(C)c(Cl)c2)nc(N)c1[N+](=O)[O-] -231%, CCOC(=O)c1c(-c2ccc(C)cc2C)csc1NC(=O)CSc1nnnn1C -192%, O=c1[nH]c(-c2ccccc2)c(-c2ccccc2)[nH]1 25.8%, Cc1ccc(OCc2nc3ccccc3n2C)cc1 -216%, Cc1ccc(N/C=C/C(=O)c2ccccc2)cc1C -12.9%, Cc1ccc(-n2cc3ccc([N+](=O)[O-])cc3n2)cc1 -341%, Clc1ccc(Nc2ccc3ccccc3n2)cc1 -340%, Cn1c(-c2ccc(F)cc2)cc2onc(-c3ccccc3Cl)c2c1=O -244%, CCC(=O)Nc1ccc2nn(-c3ccc(F)cc3)nc2c1 -298%, COc1ccc(-c2nc(-c3ccccc3)no2)c(OC)c1 -330%, CCn1c(O)c(N=NC2=NC(=O)CS2)c2cc(C)ccc21 17.4%
